SMILES strings stand for the structures. Some compounds were tested as several samples or in several runs, with calls that do not always agree. Active and inactive are the calls of the source. The calls were made as follows: active = hit-call score of the fitted dose curve at least 0.9, where 1 is the maximum; inactive = score below 0.9.

Read-out in the assay: Interleukin-8 (IL8), CXCL8 (gene 3576)
Put plainly: BSK_IMphg_IL8: BioMAP Diversity Plus: IMphg Assay for Interleukin-8 (IL8) Biomarker Activity (AID 2284277). The conditions noted are these: primary human endothelial cells with macrophages. The protocol:
BSK_IMphg is a cell-based, multiplexed-readout assay that uses venular endothelial cells and macrophages, a human vascular primary cell, with measurements taken at 24 hours after chemical dosing in a microplate: 96-well plate.BSK_IMphg_IL8 is an assay component measured in the BSK_IMphg assay. It measures IL-8 antibody related to regulation of gene expression using ELISA technology.Data from the assay component BSK_IMphg_IL8 was analyzed at the endpoint, BSK_IMphg_IL8, in the positive analysis fitting direction relative to DMSO as the negative control and baseline of activity. Using a type of binding reporter, gain or loss-of-signal activity can be used to understand protein changes. To generalize the intended target to other relatable targets, this assay endpoint is annotated to the 'cytokine' intended target family, where the subfamily is 'interleukins'.
The levels of cell surface (or secreted, indicated by the prefix "s") biomarker endpoints were measured by ELISA. Overt cytotoxicity to cells in confluent adherent cultures (all systems other than the BT system) was assessed by measuring total protein levels using sulforhodamine B (SRB) staining in parallel cultures at the time of biomarker measurements, indicated as SRB endpoints. For proliferation assays for adherent cell types, individual cell types are cultured at sub-confluence and relative cell numbers quantified by SRB staining at time points optimized for each system (48 h: 3C and CASM3C systems; 72 h: BT and HDF3CGF systems; 96 h: SAg system). SRB was performed by staining cells with 0.1% SRB after fixation with 10% TCA and reading wells at 560 nm.Viability and proliferation of PBMC (T cells) was quantified by Alamar Blue reduction for the SAg and BT systems. For PBMC viability (referred to as PBMC Cytotoxicity within the assay endpoint names), cells were plated (75,000/well in a 96-well plate) and then chemical samples added for 1 h before addition of activators, SEB and TSST-1 (20 ng/mL final concentration each). Cells were incubated for 90 h. Then, Alamar Blue (20 uL/well) (Invitrogen, Cat DAL1100) was added for 6 h, and the plates were read with a fluorescence microplate reader at 546/580 nm (excitation/emission). For PBMC proliferation, cells were plated and activated as above but incubated for only 16 h prior to addition of Alamar Blue. Plates were read after 6 h.
On to `FC(F)(F)COC(OCC(F)(F)F)OCC(F)(F)F`, for which the outcome was inactive.
On the same count and under the same terms, the entry for `FC(F)(F)C(F)(F)C(F)(F)C(F)(F)C(F)(F)C(F)(F)I` is “inactive”; for `OCCC(F)(F)C(F)(F)C(F)(F)C(F)(F)F` it is “inactive”.
Turning to `OC(O)(C(F)C(O)(O)C(F)(F)F)C(F)(F)F`, the concentration at half-maximal activity (AC50) is 50.1 µM (active) and the result was inactive.
With `C[Si](C)(C)C(F)(F)C(F)(F)C(F)(F)F`, the result was inactive.
Consider `O=C(Cl)C(F)(F)C(F)(F)C(F)(F)C(=O)Cl`, for which the outcome was inactive.
Consider `FC(F)C(F)(F)COCC1CO1` (stereo unspecified), for which the outcome was inactive.
The same measure, in the same setting: the entry for `NCC(F)(F)C(F)(F)C(F)(F)C(F)(F)F` is “inactive”; for `O=S(=O)(O)CCC(F)(F)C(F)(F)C(F)(F)C(F)(F)C(F)(F)C(F)(F)F` it is “inactive”.
On the same count and under the same terms, in the case of `FC(F)=C(F)C(F)(F)C(F)(F)C(F)(F)C(F)(F)C(F)(F)C(F)(F)F` it was “inactive”.

Source of the values: PubChem BioAssay (EPA / NIEHS).
